According to PubChem BioAssay (NCI):
Values joined by “and” are separate entries in the source; they are usually repeats but may differ in a detail not shown here. Equal values may be shown once. Compounds without any hit were thinned out: in the full panel of roughly 79,000, 15% have a hit. The source holds several records for some structures; these can differ, active in one and inactive in another. Active and inactive are the calls of the source. No stated cut-off is given here; in the data, active means growth inhibition above about 70%; inactive means the rest.

Assays:
[1] = NCI Yeast Anticancer Drug Screen. Data for the rad50 strain (AID 155);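 further: 0% = growth of vehicle-only cultures of the same strain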; details: S. cerevisiae rad50 strain growth inhibition, stronger effect = higher value
Procedure, shortened: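 Genetically altered yeast (DNA repair pathway); compound treatment; growth inhibition vs vehicle ctrl.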

[2] = NCI Yeast Anticancer Drug Screen. Data for the mec2-1 strain (AID 157); details: S. cerevisiae mec2-1 strain, stronger effect = higher value
Procedure, shortened: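 Growth inhibition is read against vehicle-treated controls after compound exposure of the mec2-1 yeast strain, which is defective in DNA damage repair or cell cycle control.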

[3] = NCI Yeast Anticancer Drug Screen. Data for the sgs1 mgt1 strain (AID 161);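 further: 0% = growth of cultures given vehicle only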; details: S. cerevisiae sgs1 mgt1 strain, stronger effect = higher value
Procedure, shortened: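 Percent growth inhibition was derived by comparing compound-exposed mutant yeast with vehicle-exposed cultures. The strain carries alterations in DNA damage repair.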

[4] = NCI Yeast Anticancer Drug Screen. Data for the cln2 rad14 strain (AID 165);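 further: 0% = growth equal to vehicle treated cultures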; details: S. cerevisiae cln2 rad14 strain, stronger effect = higher value
Procedure, shortened: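 Growth inhibition, relative to vehicle-treated controls, is the read-out. The test organism is a yeast strain with defined genetic alterations, cln2 rad14.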

[5] = NCI Yeast Anticancer Drug Screen. Data for the bub3 strain (AID 167); details: S. cerevisiae bub3 mutant strain, stronger effect = higher value
Procedure, shortened: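 Yeast carrying a defined mutation is treated with each compound, and growth is compared with that of vehicle-exposed cells to give inhibition.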

[6] = NCI Yeast Anticancer Drug Screen. Data for the wt2 strain (AID 169);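 further: 0% = growth of vehicle-treated yeast cultures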; details: S. cerevisiae wt2 strain growth inhibition, stronger effect = higher value
Procedure, shortened: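 Compound exposure of yeast; growth compared with vehicle controls; inhibition reported.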

[7] = NCI Yeast Anticancer Drug Screen. Data for the mlh1 rad18 strain (AID 175); details: S. cerevisiae mlh1 rad18 strain growth inhibition, stronger effect = higher value
Procedure, shortened: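 Cells of a genetically altered yeast strain, deficient in DNA damage repair, were treated with compound. Their growth was then compared with that of vehicle-treated cultures to give inhibition.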

[8] = at 5.0 µM (retest, dose inferred, filed as 0.5)
[9] = at 50.0 µM (retest, dose inferred, filed as 5.0)

Measured: growth inhibition

Cc1c(C)c(CCl)c(C)c(C)c1CCl
inactive: [1]; [8] 53% | [3]; [8] 1% | [3]; [9] 43% | [4]; [8] 34% | [5]; [8] 14% | [5]; [9] 39% | [5]; at 50.0 µM 61.5% | [6]; at 1.2 µM 0% | [6]; at 3.7 µM 25% | [7]; [8] 66%
active: [1]; [9] 95% | [1]; at 50.0 µM 87.7% | [2]; [8] 71% | [2]; [9] 96% | [2]; at 50.0 µM 86% | [3]; at 50.0 µM 75.2% | [4]; [9] 84% | [4]; at 50.0 µM 72.5% | [6]; at 11.0 µM 71% | [6]; at 33.0 µM 82% | [6]; at 100.0 µM 83% | [7]; [9] 95% | [7]; at 50.0 µM 82%

Nc1cc2ccccc2cc1Br
inactive: [1]; [8] 43% | [2]; [8] 30% | [2]; [9] 62% | [2]; at 50.0 µM 42.9% | [3]; [8] 14% | [3]; [9] 26% | [4]; [8] 54% | [4]; [9] 44% | [4]; at 50.0 µM 41.6% | [5]; [8] 22% | [5]; [9] 52% | [6]; at 1.2 µM -13% | [6]; at 3.7 µM -17% | [6]; at 11.0 µM -17% | [6]; at 33.0 µM 12% | [7]; [8] 40% | [7]; at 50.0 µM 45%
active: [1]; [9] 73% | [1]; at 50.0 µM 81% | [3]; at 50.0 µM 71.8% | [5]; at 50.0 µM 74.7% | [6]; at 100.0 µM 97% | [7]; [9] 82%

COc1ccc(Cc2ccc(O)cc2)cc1
active: [1]; [9] 79% | [2]; [9] 88%
inactive: [1]; [8] 41% | [1]; at 50.0 µM 33.3% | [2]; [8] 40% | [2]; at 50.0 µM 27.8% | [3]; [8] -9% | [3]; [9] 47% | [3]; at 50.0 µM 52.8% | [4]; [8] 42% | [4]; [9] 8% | [4]; at 50.0 µM -20.9% | [5]; [8] -16% | [5]; [9] 49% | [5]; at 50.0 µM 30.9% | [6]; at 1.2 µM -12% | [6]; at 3.7 µM -8% | [6]; at 11.0 µM -9% | [6]; at 33.0 µM 6% | [6]; at 100.0 µM 11% | [7]; [8] 27% | [7]; [9] 54% | [7]; at 50.0 µM 28.8%

Oc1c(Cl)cc(Cl)c(Cl)c1Cl
active: [1]; [9] 94% and 98% | [1]; at 50.0 µM 85.2% and 98.3% | [2]; [9] 96% and 98% | [2]; at 50.0 µM 94.3% and 99.6% | [3]; [9] 98% and 86% | [3]; at 50.0 µM 80.5% and 99.3% | [4]; [9] 98% and 97% | [4]; at 50.0 µM 89.7% and 98.5% | [5]; [9] 85% and 96% | [5]; at 50.0 µM 88.8% and 99.1%
inactive: [1]; [8] -2% and 11% | [2]; [8] 8% and 14% | [3]; [8] -3% and 3% | [4]; [8] 11% and -10% | [5]; [8] -3% and 39%

O=C(OCC(OC(=O)c1ccccc1)C(OC(=O)c1ccccc1)C(OC(=O)c1ccccc1)C(OC(=O)c1ccccc1)c1nn[nH]n1)c1ccccc1 (stereo unspecified)
active: [1]; [9] 72% and 81% | [1]; at 50.0 µM 93.1% and 90.7% | [2]; [9] 72% and 77% | [2]; at 50.0 µM 87.5% and 89% | [3]; [9] 72% and 75% | [3]; at 50.0 µM 93.3% and 91.6% | [4]; [9] 75% and 82% | [4]; at 50.0 µM 90.2% and 90.3% | [5]; [9] 88% and 74% | [5]; at 50.0 µM 78.6% and 82.8%
75% (active) and 16% (inactive): [5]; [8]
inactive: [1]; [8] 61% and 23% | [2]; [8] 52% and 41% | [3]; [8] 54% and 18% | [4]; [8] 54% and 40%

CCSC1=C(C)C(=O)c2ccccc2C1=O
active: [1]; [9] 99% | [1]; at 50.0 µM 70.1% | [2]; [9] 99% | [3]; at 50.0 µM 74.2% | [5]; at 50.0 µM 77.2% | [6]; at 100.0 µM 98%
inactive: [1]; [8] 35% | [2]; [8] 32% | [2]; at 50.0 µM 50.1% | [3]; [8] 7% | [3]; [9] 26% | [4]; [8] 44% | [4]; [9] 34% | [4]; at 50.0 µM 41.9% | [5]; [8] -6% | [5]; [9] 36% | [6]; at 1.2 µM 18% | [6]; at 3.7 µM 11% | [6]; at 11.0 µM 6% | [6]; at 33.0 µM 20% | [7]; [8] 11% | [7]; [9] 62% | [7]; at 50.0 µM 55%

CCN(CC)Cc1cc2c(cc1O)CC[C@@H]1[C@@H]2CC[C@]2(C)C(=O)CC[C@@H]12
inactive: [1]; [8] 39% | [2]; [8] -5% | [2]; [9] 60% | [2]; at 50.0 µM 55.8% and 15.2% | [3]; [8] 16% | [3]; [9] 47% | [4]; [8] -2% | [4]; [9] 11%
78.5% (active) and 22.2% (inactive): [3]; at 50.0 µM
active: [1]; [9] 80%
83.6% (active) and 25.6% (inactive): [1]; at 50.0 µM
72.5% (active) and -21.2% (inactive): [4]; at 50.0 µM

CCc1nc(N)nc(N)c1-c1ccc(Cl)c(N=[N+]=[N-])c1
6.65% (inactive) and 71.2% (active): [1]; at 50.0 µM
inactive: [1]; [8] 41% | [1]; [9] 40% | [2]; [8] 18% | [2]; [9] 21% | [2]; at 50.0 µM -15.3% and 65.5% | [3]; [8] 56% | [3]; [9] 54% | [3]; at 50.0 µM -0.8% and 61.6% | [4]; [8] 18% | [4]; [9] 28% | [4]; at 50.0 µM -6.55% and 62.5% | [5]; [8] 30% | [5]; [9] 26% | [5]; at 50.0 µM 6.35% and 54.5%

O=C1C(Cl)=C(N2CCN(C3=C(Cl)C(=O)c4ccccc4C3=O)CC2)C(=O)c2ccccc21
active: [1]; [9] 98% | [1]; at 50.0 µM 84.4% | [2]; [9] 99% | [2]; at 50.0 µM 87.8% | [3]; [9] 99% | [3]; at 50.0 µM 88.7% | [4]; [9] 98% | [4]; at 50.0 µM 87.8% | [5]; [9] 98% | [5]; at 50.0 µM 87.9% | [7]; [9] 98%
inactive: [1]; [8] 26% | [2]; [8] 8% | [3]; [8] 44% | [4]; [8] 14% | [5]; [8] 39% | [7]; [8] 26%
